Experimental data reported in PubChem BioAssay (NCI).
About 79,000 compounds went through this panel and 15% of them were active in at least one assay; those are over-represented in the sample as a whole. Rule as the data show it: active = growth inhibition above about 70%; inactive = the rest.

How the values were obtained:
[1] = NCI Yeast Anticancer Drug Screen. Data for the rad50 strain (AID 155);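 also: 0% = growth of vehicle-only cultures of the same strain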; conditions: S. cerevisiae rad50 strain growth inhibition; at 50.0 µM; hits give high values
Procedure, shortened: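 Inhibition values express reduced yeast growth in compound-treated cultures relative to vehicle-treated controls.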

[2] = NCI Yeast Anticancer Drug Screen. Data for the mec2-1 strain (AID 157); conditions: S. cerevisiae mec2-1 strain, at 50.0 µM, hits give high values
Procedure, shortened: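 Mutant yeast (mec2-1) grown with compound; growth inhibition relative to vehicle control reported.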

[3] = NCI Yeast Anticancer Drug Screen. Data for the sgs1 mgt1 strain (AID 161);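 also: 0% = growth of cultures given vehicle only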; conditions: S. cerevisiae sgs1 mgt1 strain, at 50.0 µM, hits give high values
Procedure, shortened: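 Percent growth inhibition was derived by comparing compound-exposed mutant yeast with vehicle-exposed cultures. The strain carries alterations in DNA damage repair.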

[4] = NCI Yeast Anticancer Drug Screen. Data for the cln2 rad14 strain (AID 165);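 also: 0% = growth equal to vehicle treated cultures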; conditions: S. cerevisiae cln2 rad14 strain, at 50.0 µM, hits give high values
Procedure, shortened: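 Readout is yeast growth inhibition versus vehicle-treated controls, using a strain with cln2 and rad14 alterations exposed to compound.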

[5] = NCI Yeast Anticancer Drug Screen. Data for the bub3 strain (AID 167); conditions: S. cerevisiae bub3 mutant strain, at 50.0 µM, hits give high values
Procedure, shortened: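 Steps: expose the mutant yeast strain to compound; grow alongside vehicle-treated cultures; measure growth; express inhibition against the vehicle cultures.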

[6] = NCI Yeast Anticancer Drug Screen. Data for the mlh1 rad18 strain (AID 175); conditions: S. cerevisiae mlh1 rad18 strain growth inhibition; at 50.0 µM; hits give high values
Procedure, shortened: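 Genetically defined yeast (DNA repair-deficient) exposed to compounds; growth inhibition determined relative to vehicle.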

Measured: growth inhibition

COc1cc(/C=C2\C(=O)N(C(=O)c3ccc(NC(C)=O)cc3)N=C2C)ccc1O
inactive: [1] -44.7% | [2] -41.1% | [3] -68.8% | [4] -40.4% | [5] -51% | [6] -64%

CCOC(=O)C(=[N+]=[N-])C(O)C1OC(c2ccccc2)OCC1O (stereo unspecified)
inactive: [1] 12.8% | [2] 18.1% | [3] 18.9% | [4] 22.1% | [5] 9.15% | [6] 24.7%

CCC1CC/C(=N\Nc2ccc([N+](=O)[O-])cc2[N+](=O)[O-])c2ccc3c(C)ccc(C)c3c21 (stereo unspecified)
inactive: [1] -1% | [2] 7.25% | [3] -8.7% | [4] -14.2% | [5] -2.5% | [6] 6.8%

Cc1ccc(S(=O)(=O)OC2CCCCCCCCCCC2=O)cc1 (stereo unspecified)
inactive: [1] -3.55% | [2] 6.1% | [3] -7.1% | [4] -11.9% | [5] -0.2% | [6] 6.3%

COc1ccc(NC(=O)Nc2ccc(NC(C)=O)cc2)c(OC)c1
inactive: [1] -6% | [2] -18.2% | [3] 14.5% | [4] 7.65% | [5] 17.1% | [6] 10.7%

CCOC(=O)C(CC1OCCO1)C1=NC(C)(C)CC(C)O1 (stereo unspecified)
inactive: [1] -18.4% | [2] 1.2% | [3] -11.4% | [4] -0.05% | [5] -7% | [6] 3.85%

Cc1ccc(NC(=O)CC#N)c(C)c1
inactive: [1] -11.8% | [2] -10.2% | [3] -17.9% | [4] -40.9% | [5] -0.7% | [6] 4%

Cc1nn2c(-c3ccccc3)cnnc2c1-c1ccccc1
inactive: [1] -19.4% | [2] -21.1% | [3] -12.8% | [4] -26.1% | [5] 6.75% | [6] -10.8%

CC1CC(=O)Nc2ccccc2N1C(=O)C1CC1 (stereo unspecified)
inactive: [1] -8.15% | [2] -33.4% | [3] -2.75% | [4] 2.7% | [5] -11.6% | [6] -1.85%

CCCCC1SC2=NCCN2C1(O)c1ccc(Cl)cc1 (stereo unspecified)
inactive: [1] 14.6% | [2] 3.55% | [3] 28.9% | [4] 18% | [5] 31.3% | [6] 26.5%

COc1cc(N=Nc2cccc(S(=O)(=O)O)c2)ccc1NC(=O)c1ccc(C(=O)Nc2ccc(N=Nc3cccc(S(=O)(=O)O)c3)cc2OC)cc1
inactive: [1] 3.35% | [2] 17.4% | [3] 23% | [4] -8.2% | [5] -13.8% | [6] 21.2%

O=C(O)c1ccc(N=NC2Sc3nc4ccccc4n3C2=O)cc1 (stereo unspecified)
inactive: [1] 16.7% | [2] -13.8% | [3] 15.7% | [4] -8.9% | [5] 11.2% | [6] 44.2%

O=C1CN(c2ccccc2)CC(=O)N2C(c3ccccc3)CCCN12 (stereo unspecified)
inactive: [1] 22.3% | [2] 1.65% | [3] -6.05% | [4] 26.2% | [5] 24.4% | [6] 3.35%

CCCCCC/C=C\CCCCCCCCCC1=CC(=O)C=C(OC)C1=O
inactive: [1] -1.35% | [2] -10.2% | [3] -19% | [4] -83.8% | [5] -31.4% | [6] -11.7%

CC1=C/C(=N/NS(=O)(=O)c2ccc(C)cc2)CC(C)(C)C1
inactive: [1] 27.6% | [2] -3.25% | [3] 11.8% | [4] -22.3% | [5] 4.1% | [6] 13.2%

COc1ccc(-c2cc(-c3ccccc3)nc(-c3cccc([N+](=O)[O-])c3)c2)cc1
inactive: [1] -1.6% | [2] -4.4% | [3] 11.4% | [4] -3.75% | [5] 21.2% | [6] 18.4%

CCCCCCCC(=O)Nc1ccc(-n2c(=O)cc(C)n2C)cc1
inactive: [1] 15.7% | [2] -1.25% | [3] 12.2% | [4] -32% | [5] -7.7% | [6] 14.1%

COc1ccc(C2CCCCCC2OC(=O)c2ccc([N+](=O)[O-])cc2)c(OC)c1OC (stereo unspecified)
inactive: [1] 16% | [2] 11.5% | [3] -2.45% | [4] 42.9% | [5] 2.6% | [6] 1.7%

CC1CCCC2(C1)OCC(O)CO2 (stereo unspecified)
inactive: [1] 23.2% | [2] -2.2% | [3] 8.8% | [4] 12.8% | [5] 7.65% | [6] 10.2%

CN(C)CCSSCCN(C)C
inactive: [1] -7.55% | [2] -5.65% | [3] -13.6% | [4] -14.1% | [5] -2.55% | [6] -3.55%

CC12CCCC=C1C(C)(C)C(O)CC2 (stereo unspecified)
inactive: [1] 3.45% | [2] 1.7% | [3] 2.95% | [4] 7.3% | [5] -26.8% | [6] 0.8%

S=C(NNC(=S)Nc1ccccc1)Nc1ccccc1
inactive: [1] -16.9% | [2] 1.7% | [3] 6.9% | [4] -1.15% | [5] -5.4% | [6] -2.2%

CC(=O)C1C(=O)C(=O)N(c2ccc(S(N)(=O)=O)cc2)C1=O (stereo unspecified)
inactive: [1] -37.3% | [2] 1.3% | [3] 7.6% | [4] -32.7% | [5] -14.2% | [6] 8.05%

CNC(=O)Nc1ccnc(=O)[nH]1
inactive: [1] -10.6% | [2] -1.85% | [3] -6.15% | [4] -28.3% | [5] -9.55% | [6] -8.8%

CC12CC(C/C1=N/O)C(C)(C)C2 (stereo unspecified)
inactive: [1] -4.3% | [2] 16.4% | [3] 1.55% | [4] 15.7% | [5] -7.65% | [6] 9.6%

CN(C)CC(CN(C)C)C(=O)c1ccccc1
inactive: [1] 8.6% | [2] 19.6% | [3] 16.3% | [4] -1% | [5] -24.1% | [6] -4.05%

CC(C)=CCS(=O)c1ccccc1NC1=CC(=O)CC(C)(C)C1 (stereo unspecified)
inactive: [1] -16.2% | [2] -26.1% | [3] -37.6% | [4] -7.55% | [5] -5.8% | [6] -3.55%

Cc1cc(Cl)ccc1OCC(=O)OCCBr
inactive: [1] 3.55% | [2] 17.9% | [3] 5.35% | [4] -23.2% | [5] -22.9% | [6] -8.15%

COCC1(c2ccccc2)NC(=O)N(C)C1=O (stereo unspecified)
inactive: [1] -3.05% | [2] -2.15% | [3] -1.35% | [4] -9.15% | [5] -7.35% | [6] -2%

CC(C)(C)N[P+](Cc1ccc(C[P+](NC(C)(C)C)(NC(C)(C)C)c2ccccc2)cc1)(NC(C)(C)C)c1ccccc1
inactive: [1] -3.05% | [2] -10.1% | [3] -0.9% | [4] -13.5% | [5] -2.1% | [6] 5.45%

CN(C)c1ccc(N=Nc2ccc3nc[nH]c3c2)cc1
inactive: [1] -3.15% | [2] 6.65% | [3] 42% | [4] -6.1% | [5] -3.3% | [6] 26.5%

O=C(O)C(=O)c1ccc(O)cc1O
inactive: [1] -1.6% | [2] 2.6% | [3] -8.15% | [4] -35.9% | [5] 1.85% | [6] 14.9%

CC(Cc1ccccc1)c1ccccc1 (stereo unspecified)
inactive: [1] 15.9% | [2] 16.2% | [3] 10.7% | [4] 3.35% | [5] -0.05% | [6] 2.1%

Nc1ccc(N=Nc2c(S(=O)(=O)O)cc3cc(S(=O)(=O)O)cc(O)c3c2O)cc1
inactive: [1] -30.8% | [2] -16.4% | [3] -29.5% | [4] -23.9% | [5] 6.55% | [6] 10.8%

CCOC(=O)CSCCC(=O)OC
inactive: [1] -1.3% | [2] 3.1% | [3] -0.8% | [4] -5.5% | [5] -0.05% | [6] 1.35%

CCc1occc(=O)c1O
inactive: [1] 16.6% | [2] -6.95% | [3] -1.75% | [4] 1.75% | [5] 16.8% | [6] -9.1%

NC(=O)N/N=C/c1c(Cl)cccc1Cl
inactive: [1] 15.9% | [2] 17.2% | [3] 1.4% | [4] -10.7% | [5] -27.6% | [6] 31.5%

COC1=CC(=C(\C#N)c2ccccc2)/C=CC/1=N/O
inactive: [1] 40.2% | [2] 39% | [3] 46.6% | [4] -2% | [5] 64.5% | [6] 46.8%

Cn1c(=O)c2c(nc3n(C)c(=O)c4ccccc4n23)n(C)c1=O
inactive: [1] 64.7% | [2] 32.8% | [3] -8.15% | [4] 7.3% | [5] 5.45% | [6] 45.6%

Cc1sc2ncnc(Cl)c2c1C
inactive: [1] 1.95% | [2] 13.2% | [3] -1.4% | [4] -23% | [5] 4.45% | [6] 4.05%

CC(=O)OCOC(=O)CN(CC(=O)OCOC(C)=O)Cc1cc2c(cc1OC(C)=O)Oc1cc(OC(C)=O)c(CN(CC(=O)OCOC(C)=O)CC(=O)OCOC(C)=O)cc1C21OC(=O)c2ccccc21
inactive: [1] 14.1% | [2] 9.1% | [3] 15.2% | [4] 14.8% | [5] -5% | [6] 35.1%
